Compounds with a hit are over-represented: about 3.8% of the library has one in this group of screens.
Nrf2 ARE act: qHTS of Nrf2 Activators | AREc32 ARE-luciferase reporter (MCF7-derived line), luminescence, 24 h | Potency, µM (top dose mostly 46.1 µM), most hits filed as activators | 0.31% of 410,000 active | AID 624171, 2012; also: nearly all actives have a fitted effect of over 65% in size
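For detection, Steady-Glo was added and plates sat 30 min at RT; before that, AREc32_Fluc cells grown overnight in OPTI-MEM/5% FBS had been treated with 23 nL compound for 24 hr at 37 deg C.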
ELG1 DNA repair: qHTS screen for small molecules that inhibit ELG1-dependent DNA repair in human embryonic kidney (HEK293T) cells expressing luciferase-tagged ELG1; HEK293T ELG1-luciferase reporter, luminescence, 16 h; DNA damage induced by 5-fluorouridine; Potency, µM (highest dose often 46.1 µM), actives largely listed as inhibitors; 2.3% of 330,000 active; AID 504467, 2011; also: nearly all actives have a fitted effect of over 55% in size
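DMSO vehicle served as the neutral condition. Each well held 2,000 cells given 5-fluorouridine plus compound; after 16 hr at 37 °C/5% CO2, ONE-Glo was added and luciferase measured 30 min later.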
A549 tox-1: Nrf2 qHTS screen for inhibitors: counterscreen for cytotoxicity; 0.16% of 390,000 active; Potency, µM (highest dose often 46 µM), usual class: inhibitors; A549 ARE-Fluc cells, CellTiter-Fluor viability, 18-24 h
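Cytotoxicity counterscreen: CellTiter-Fluor fluorescence was measured in A549 ARE_Fluc cells after 18-24 h of compound exposure in a concentration series. The subsequent BugLite luminescent read reports ARE-luciferase activity.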
IDH1 R132H inh: qHTS for Inhibitors of mutant isocitrate dehydrogenase 1 (IDH1): qHTS; Isocitrate dehydrogenase [NADP] cytoplasmic (Homo sapiens), O75874; IDH1-R132H enzyme, NADPH consumption, diaphorase/resazurin fluorescence; 0.093% of 390,000 active; Potency, µM (series often up to 76.6 µM), usual class: inhibitors; also: nearly all actives have a fitted effect of over 65% in size
Target sequence (O75874 whole entry R132H, stated change not applied): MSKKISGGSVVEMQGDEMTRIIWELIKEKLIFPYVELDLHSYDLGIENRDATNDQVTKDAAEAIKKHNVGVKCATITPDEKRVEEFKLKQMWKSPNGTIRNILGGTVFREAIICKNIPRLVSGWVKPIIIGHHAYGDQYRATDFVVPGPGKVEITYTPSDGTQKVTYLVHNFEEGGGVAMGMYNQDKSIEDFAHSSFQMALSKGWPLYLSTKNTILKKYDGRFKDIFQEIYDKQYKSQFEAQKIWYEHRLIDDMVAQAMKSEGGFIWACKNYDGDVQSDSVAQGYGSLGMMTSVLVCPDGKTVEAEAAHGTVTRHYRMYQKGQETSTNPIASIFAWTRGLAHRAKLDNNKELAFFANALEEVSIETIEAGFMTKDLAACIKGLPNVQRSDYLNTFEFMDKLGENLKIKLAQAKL
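IDH1-R132H (0.5 ug/mL dispensed) in pH 7.5 Tris buffer was preincubated 30 min with compound, then given a substrate mix of 0.016 mM NADPH and 2 mM alpha-KG for 80 min at room temperature; remaining NADPH was read by diaphorase/resazurin fluorescence.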
Nrf2 block: Nrf2 qHTS screen for inhibitors | AID 504444, 2011 | A549 ARE-Fluc reporter, luciferase luminescence, 18-24 h | Potency, µM (highest dose often 46 µM), hits mostly inhibitors | 2.1% of 360,000 active; also: nearly all actives have a fitted effect of over 60% in size
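Reporter: ARE-Fluc in A549. Exposure: 18-24 h, 37 °C, 5% CO2, 5% FBS OPTI-MEM. Readouts: fluorescent cytotoxicity (CellTiter-Fluor), then luminescent Nrf2 signal after BugLite.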
FLuc counter 3: Nrf2 qHTS screen for inhibitors: Purified Fluc Biochemical Counterscreen for Hit Validation. 4% of 1,400 active. Potency, µM (series often up to 57.5 µM), usual class: inhibitors. purified firefly luciferase, luminescence inhibition. shares compounds with Nrf2 block; also: nearly all actives have a fitted effect of over 65% in size
A549 tox-2: Nrf2 qHTS screen for inhibitors: A549 ARE-Fluc Cytotoxicity Counterscreen for Hit Validation; shares compounds with Nrf2 block; 2% of 1,400 active; A549 ARE-Fluc cells, cytotoxicity counterscreen; Potency, µM (series often up to 46.1 µM), usual class: inhibitors;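 also: cells exposed to compounds for 18 to 24 hours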
Nrf2 ARE inh: Nrf2 qHTS screen for inhibitors: Nrf2 A549 ARE-Fluc Confirmation Assay for Hit Validation; A549 ARE-firefly luciferase reporter, luminescence; AID 720524, 2013; 74% of 1,400 active; shares compounds with Nrf2 block; Potency, µM (series often up to 46.1 µM), usual class: inhibitors; also: nearly all actives have a fitted effect of over 65% in size
ELG1 FLuc counter: qHTS screen for small molecules that inhibit ELG1-dependent DNA repair: Hit Confirmation in Cell-Based Luciferin Assay | Potency, µM (doses to about 46.1 µM), actives largely listed as inhibitors | 3% of 350 active | cell-free firefly luciferase luminescence counter-screen, ViewLux | shares compounds with ELG1 DNA repair
ELG1 Luc conf: HTS assay for small molecules that inhibit ELG1-dependent DNA repair in human embryonic kidney (HEK293T) cells expressing luciferase-tagged ELG1: Hit Confirmation; shares compounds with ELG1 DNA repair; HEK293T ELG1-luciferase levels, luminescence; cells co-treated with 5-fluorouridine; Potency, µM (titrated, usually from 46.1 µM), usual class: inhibitors; 68% of 670 active; also: nearly all actives have a fitted effect of over 55% in size
ELG1 MMS Luc: inhibits ELG1-dependent repair under MMS stimulation in HEK293T cells | Potency, µM (highest dose often 46.1 µM), usual class: inhibitors | HEK293T luciferase-tagged ELG1 level, MMS stimulated | AID 624249 | 53% of 670 active | shares compounds with ELG1 DNA repair; also: nearly all actives have a fitted effect of over 60% in size
ELG1 5-FU: qHTS screen for small molecules that inhibit ELG1-dependent DNA repair: Hit Confirmation with 5FU Viability | shares compounds with ELG1 DNA repair | cell viability with 5-FU, ELG1-dependent repair | Potency, µM (top dose mostly 46.1 µM), actives largely listed as cytotoxic | 670 tested, under 10 active;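 also: ELG1-luc HEK293T cells cotreated with 5-fluorouridine at 10 µM final; viability measured 16 h after compound addition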
ELG1 MMS cell: qHTS screen for small molecules that inhibit ELG1-dependent DNA repair: Hit Confirmation with MMS Viability; AID 624251, 2012; Cell viability with MMS, ELG1-dependent DNA repair; shares compounds with ELG1 DNA repair; Potency, µM (highest dose often 46.1 µM), actives largely listed as cytotoxic; 33% of 670 active;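 also: ELG1-luc HEK293T cells co-treated with 10 µM MMS; viability read 16 h after compound addition; nearly all actives have a fitted effect of over 60% in size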
Cell viab unstim: qHTS screen for small molecules that inhibit ELG1-dependent DNA repair: Hit Confirmation with Unstimulated Viability Assay; shares compounds with ELG1 DNA repair; 8% of 900 active; Potency, µM (series often up to 45.9 µM), usual class: cytotoxic; cell viability counter-screen, unstimulated, luminescence;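 also: compound exposure lasted 16 hours before reading; nearly all actives have a fitted effect of over 55% in size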
FLuc enzyme: qHTS screen for small molecules that inhibit ELG1-dependent DNA repair: Hit Confirmation in Biochemical Luciferin Assay. purified firefly luciferase, luminescence counter-screen. 10% of 350 active. Potency, µM (highest dose often 57.5 µM), actives largely listed as inhibitors. AID 624253, 2012. shares compounds with ELG1 DNA repair
Of the large screens only hits and unclear results are named; the others gave an inactive call (follow-up assays come after a bar, where shown). Calls follow the shape of the dose curve; as a rule, active = well fitted curve in the direction sought with a large enough effect; inconclusive = small, poorly fitted or top-dose-only effect, or another doubt; inactive = no such curve, though single readings can be large; an effect the other way counts as inactive or inconclusive.

CN(C)S(=O)(=O)c1ccc2nc(NC(=O)c3cccnc3)sc2c1	Nrf2 block inconclusive (no result: ELG1 DNA repair)
CCCCCCCC(=O)N/N=C/c1ccc([N+](=O)[O-])o1	Nrf2 block inconclusive
COc1ccc(N2CCN(C(=O)CN3CCN(c4nc(-c5ccc(F)cc5)cs4)CC3)CC2)cc1	ELG1 DNA repair 2.06µM, A549 tox-1 inconclusive, Nrf2 block 7.31µM | FLuc counter 3 inactive | A549 tox-2 inactive | Nrf2 ARE inh 11.6µM | ELG1 Luc conf 14.1µM | ELG1 MMS Luc 3.97µM | ELG1 5-FU inactive | ELG1 MMS cell 4.45µM | Cell viab unstim inconclusive
CC(=O)Nc1cccc(-c2cnc(N)c(C(=O)c3cccnc3)n2)c1	ELG1 DNA repair 0.461µM, A549 tox-1 inconclusive, Nrf2 block 5.17µM | FLuc counter 3 inactive | A549 tox-2 inactive | ELG1 FLuc counter inconclusive | ELG1 Luc conf 0.792µM | ELG1 MMS Luc 2.81µM | ELG1 5-FU inactive | ELG1 MMS cell inconclusive | Cell viab unstim inconclusive | FLuc enzyme inactive
Cc1ccc(NC(=O)Cc2nc(COC(=O)Cc3cccc(C(F)(F)F)c3)cs2)cc1	none
C[C@H](NC(=O)c1[nH]cnc1C(=O)Nc1cccc(Cl)c1)c1ccccc1	Nrf2 block inconclusive
Cc1c(Cl)cccc1NS(=O)(=O)c1cc2c(cc1Cl)CCC(=O)N2	Nrf2 block inconclusive (no result: Nrf2 ARE act, ELG1 DNA repair, IDH1 R132H inh)
O=C(Cn1cnc2ccccc21)Nc1ccc(SC(F)F)cc1	ELG1 DNA repair 2.06µM, Nrf2 block 4.11µM | FLuc counter 3 inactive | A549 tox-2 inactive | Nrf2 ARE inh inconclusive | ELG1 Luc conf inactive | ELG1 MMS Luc 1.58µM | ELG1 5-FU inactive | ELG1 MMS cell 1.77µM | Cell viab unstim inconclusive
Cc1ncoc1C(=O)NC1CCCc2c1cnn2-c1ccc(C(C)(C)C)cc1 (stereo not drawn)	ELG1 DNA repair 1.3µM, A549 tox-1 inconclusive, Nrf2 block 2.31µM | FLuc counter 3 inconclusive | A549 tox-2 inactive | Nrf2 ARE inh 5.17µM | ELG1 Luc conf inconclusive | ELG1 MMS Luc 0.791µM | ELG1 5-FU inactive | ELG1 MMS cell 0.791µM | Cell viab unstim 8.88µM
CSc1ccc(/C=N/N(C)S(=O)(=O)c2ccc(C)cc2)cc1	Nrf2 block inconclusive
Cc1ccc(C)c(N2CCN(C(=O)CCS(=O)(=O)c3ccc4c(c3)NC(=O)C(C)S4)CC2)c1 (stereo not drawn)	ELG1 DNA repair 4.61µM, Nrf2 block 6.51µM | FLuc counter 3 inactive | A549 tox-2 inactive | Nrf2 ARE inh 6.51µM | ELG1 Luc conf 12.5µM | ELG1 MMS Luc 1.99µM | ELG1 5-FU inconclusive | ELG1 MMS cell 1.99µM | Cell viab unstim inconclusive
CCOC(=O)c1cccc(NC(=O)CN2C(=O)CC(C)(C)Sc3ccccc32)c1	Nrf2 block inconclusive (no result: ELG1 DNA repair)
Cc1noc2ncnc(NCCc3ccccc3)c12	Nrf2 block inconclusive (no result: ELG1 DNA repair)
COc1ccc(OCC(=O)Nc2ccc(S(=O)(=O)N3CCOCC3)cc2)cc1	none
Cc1ccc(S(=O)(=O)n2nc(-c3ccco3)nc2NCc2ccc(N(C)C)cc2)cc1	Nrf2 block inconclusive (no result: ELG1 DNA repair)
COc1ccc(Cc2nnc(N/N=C/c3ccc(Br)cc3)[nH]c2=O)cc1OC	none
O=C(Nc1nonc1NC(=O)c1cccs1)c1cccs1	ELG1 DNA repair 4.11µM, A549 tox-1 inconclusive, Nrf2 block 1.64µM | FLuc counter 3 inactive | A549 tox-2 inactive | Nrf2 ARE inh 6.51µM | ELG1 Luc conf inconclusive | ELG1 MMS Luc 4.45µM | ELG1 5-FU inactive | ELG1 MMS cell 4.99µM | Cell viab unstim inconclusive
COc1ccc(-c2nn(-c3ccccc3)cc2/C=C/C(=O)N2CCOCC2)cc1OC	ELG1 DNA repair 1.46µM | ELG1 Luc conf 1.41µM | ELG1 MMS Luc inactive | ELG1 5-FU inconclusive | ELG1 MMS cell inactive | Cell viab unstim inconclusive
COc1ccc(C2=Nn3c(nnc3-c3ccncc3)SC2)cc1	ELG1 DNA repair 2.31µM, Nrf2 block inconclusive (no result: A549 tox-1) | ELG1 FLuc counter inactive | ELG1 Luc conf 6.29µM | ELG1 MMS Luc inconclusive | ELG1 5-FU inactive | ELG1 MMS cell inactive | Cell viab unstim inactive | FLuc enzyme inactive
